# Measured values published in ChEMBL document CHEMBL2218924, “A broad activity screen in support of a chemogenomic map for kinase signalling research and drug discovery” (Biochem J, 2013).
# Columns and labels:
# [1] = target: T1, Ephrin type-B receptor 1 (Homo sapiens) (UniProt P54762); details: at 10 µM
# T1 sequence (whole entry): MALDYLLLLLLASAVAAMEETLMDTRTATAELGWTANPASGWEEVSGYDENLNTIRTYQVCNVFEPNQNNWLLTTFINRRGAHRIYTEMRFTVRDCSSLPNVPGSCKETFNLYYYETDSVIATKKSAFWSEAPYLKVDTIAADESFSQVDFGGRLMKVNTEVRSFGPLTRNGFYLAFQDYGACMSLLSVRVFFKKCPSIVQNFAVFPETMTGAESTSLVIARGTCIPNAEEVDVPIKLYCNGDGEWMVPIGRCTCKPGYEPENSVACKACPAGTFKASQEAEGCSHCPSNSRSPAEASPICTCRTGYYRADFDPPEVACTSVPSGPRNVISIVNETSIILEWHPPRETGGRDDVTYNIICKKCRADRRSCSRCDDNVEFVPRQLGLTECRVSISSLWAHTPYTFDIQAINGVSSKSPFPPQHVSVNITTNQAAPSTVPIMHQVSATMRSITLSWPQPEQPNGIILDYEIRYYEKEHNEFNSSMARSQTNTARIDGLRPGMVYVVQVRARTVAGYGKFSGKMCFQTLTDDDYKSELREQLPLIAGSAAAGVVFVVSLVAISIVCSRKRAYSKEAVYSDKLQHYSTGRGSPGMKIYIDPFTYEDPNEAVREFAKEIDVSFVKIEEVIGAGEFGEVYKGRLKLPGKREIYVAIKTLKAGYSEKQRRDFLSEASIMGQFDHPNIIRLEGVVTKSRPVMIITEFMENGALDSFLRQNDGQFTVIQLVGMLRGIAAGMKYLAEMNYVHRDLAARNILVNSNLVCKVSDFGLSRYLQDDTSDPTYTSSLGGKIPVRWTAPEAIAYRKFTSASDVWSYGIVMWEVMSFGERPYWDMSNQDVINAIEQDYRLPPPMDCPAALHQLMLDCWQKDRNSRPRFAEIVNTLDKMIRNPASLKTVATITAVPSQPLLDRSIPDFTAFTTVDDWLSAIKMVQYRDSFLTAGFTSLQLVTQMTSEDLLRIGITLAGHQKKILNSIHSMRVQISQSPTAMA
# [2] = target: T2, Ephrin type-B receptor 2 (Homo sapiens) (UniProt P29323); details: at 1 µM
# T2 sequence (whole entry): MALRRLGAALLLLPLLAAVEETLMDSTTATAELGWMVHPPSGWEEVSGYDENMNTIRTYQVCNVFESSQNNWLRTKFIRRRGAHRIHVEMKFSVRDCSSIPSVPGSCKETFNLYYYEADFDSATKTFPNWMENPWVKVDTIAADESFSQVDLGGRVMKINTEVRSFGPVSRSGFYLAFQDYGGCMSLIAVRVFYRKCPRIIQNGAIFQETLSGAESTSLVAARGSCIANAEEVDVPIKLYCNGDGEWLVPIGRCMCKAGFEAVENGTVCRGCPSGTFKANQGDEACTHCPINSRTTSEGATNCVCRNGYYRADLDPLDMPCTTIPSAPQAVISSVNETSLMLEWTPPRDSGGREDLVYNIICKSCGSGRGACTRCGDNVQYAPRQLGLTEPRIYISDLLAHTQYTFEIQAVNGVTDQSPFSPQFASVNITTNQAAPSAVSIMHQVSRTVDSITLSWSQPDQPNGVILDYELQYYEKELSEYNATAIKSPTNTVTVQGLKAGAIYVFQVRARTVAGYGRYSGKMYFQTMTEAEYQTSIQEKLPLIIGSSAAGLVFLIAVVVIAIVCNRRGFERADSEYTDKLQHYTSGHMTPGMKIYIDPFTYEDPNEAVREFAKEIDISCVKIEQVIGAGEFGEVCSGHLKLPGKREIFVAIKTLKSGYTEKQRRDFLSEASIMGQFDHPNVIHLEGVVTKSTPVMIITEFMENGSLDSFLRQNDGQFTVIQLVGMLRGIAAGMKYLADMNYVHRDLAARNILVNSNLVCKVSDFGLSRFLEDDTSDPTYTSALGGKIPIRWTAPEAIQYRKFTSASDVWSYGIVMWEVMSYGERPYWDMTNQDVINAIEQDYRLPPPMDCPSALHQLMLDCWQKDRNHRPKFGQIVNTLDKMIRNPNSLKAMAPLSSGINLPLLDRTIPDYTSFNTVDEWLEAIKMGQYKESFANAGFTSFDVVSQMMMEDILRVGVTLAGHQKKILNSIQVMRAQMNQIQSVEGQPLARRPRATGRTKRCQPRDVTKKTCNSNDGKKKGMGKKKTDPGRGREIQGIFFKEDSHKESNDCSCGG
# [3] = target: T2, Ephrin type-B receptor 2 (Homo sapiens); details: at 10 µM
# [4] = target: T3, Ephrin type-B receptor 3 (Homo sapiens) (UniProt P54753); details: at 1 µM
# T3 sequence (whole entry): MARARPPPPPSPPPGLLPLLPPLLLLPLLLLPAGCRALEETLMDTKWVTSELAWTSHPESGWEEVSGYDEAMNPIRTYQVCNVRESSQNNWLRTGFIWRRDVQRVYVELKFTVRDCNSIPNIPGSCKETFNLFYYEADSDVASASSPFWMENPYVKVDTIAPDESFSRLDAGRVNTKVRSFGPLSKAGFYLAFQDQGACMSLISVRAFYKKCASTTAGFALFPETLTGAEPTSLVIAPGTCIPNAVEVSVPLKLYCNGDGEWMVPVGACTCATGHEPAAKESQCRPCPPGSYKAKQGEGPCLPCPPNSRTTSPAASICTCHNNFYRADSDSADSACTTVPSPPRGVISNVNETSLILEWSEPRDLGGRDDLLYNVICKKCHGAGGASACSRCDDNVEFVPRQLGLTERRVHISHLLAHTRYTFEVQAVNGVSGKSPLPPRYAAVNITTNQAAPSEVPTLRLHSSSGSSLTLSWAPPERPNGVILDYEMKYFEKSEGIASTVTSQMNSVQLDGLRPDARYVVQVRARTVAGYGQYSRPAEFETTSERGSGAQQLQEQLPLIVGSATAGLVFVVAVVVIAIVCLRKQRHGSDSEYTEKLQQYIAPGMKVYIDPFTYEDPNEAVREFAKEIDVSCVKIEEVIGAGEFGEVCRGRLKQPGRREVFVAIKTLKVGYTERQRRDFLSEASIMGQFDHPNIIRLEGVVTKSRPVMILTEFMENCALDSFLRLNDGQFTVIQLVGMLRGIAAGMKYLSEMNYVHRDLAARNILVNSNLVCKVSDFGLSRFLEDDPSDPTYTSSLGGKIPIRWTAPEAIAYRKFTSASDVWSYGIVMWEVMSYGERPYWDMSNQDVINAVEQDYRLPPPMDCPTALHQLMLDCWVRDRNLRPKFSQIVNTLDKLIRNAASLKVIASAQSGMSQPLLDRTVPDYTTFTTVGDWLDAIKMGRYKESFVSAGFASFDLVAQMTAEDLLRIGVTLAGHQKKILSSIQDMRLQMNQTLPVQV
# [5] = target: T3, Ephrin type-B receptor 3 (Homo sapiens); details: at 10 µM
# [6] = target: T4, Ephrin type-B receptor 4 (Homo sapiens) (UniProt P54760); details: at 1 µM
# T4 sequence (whole entry): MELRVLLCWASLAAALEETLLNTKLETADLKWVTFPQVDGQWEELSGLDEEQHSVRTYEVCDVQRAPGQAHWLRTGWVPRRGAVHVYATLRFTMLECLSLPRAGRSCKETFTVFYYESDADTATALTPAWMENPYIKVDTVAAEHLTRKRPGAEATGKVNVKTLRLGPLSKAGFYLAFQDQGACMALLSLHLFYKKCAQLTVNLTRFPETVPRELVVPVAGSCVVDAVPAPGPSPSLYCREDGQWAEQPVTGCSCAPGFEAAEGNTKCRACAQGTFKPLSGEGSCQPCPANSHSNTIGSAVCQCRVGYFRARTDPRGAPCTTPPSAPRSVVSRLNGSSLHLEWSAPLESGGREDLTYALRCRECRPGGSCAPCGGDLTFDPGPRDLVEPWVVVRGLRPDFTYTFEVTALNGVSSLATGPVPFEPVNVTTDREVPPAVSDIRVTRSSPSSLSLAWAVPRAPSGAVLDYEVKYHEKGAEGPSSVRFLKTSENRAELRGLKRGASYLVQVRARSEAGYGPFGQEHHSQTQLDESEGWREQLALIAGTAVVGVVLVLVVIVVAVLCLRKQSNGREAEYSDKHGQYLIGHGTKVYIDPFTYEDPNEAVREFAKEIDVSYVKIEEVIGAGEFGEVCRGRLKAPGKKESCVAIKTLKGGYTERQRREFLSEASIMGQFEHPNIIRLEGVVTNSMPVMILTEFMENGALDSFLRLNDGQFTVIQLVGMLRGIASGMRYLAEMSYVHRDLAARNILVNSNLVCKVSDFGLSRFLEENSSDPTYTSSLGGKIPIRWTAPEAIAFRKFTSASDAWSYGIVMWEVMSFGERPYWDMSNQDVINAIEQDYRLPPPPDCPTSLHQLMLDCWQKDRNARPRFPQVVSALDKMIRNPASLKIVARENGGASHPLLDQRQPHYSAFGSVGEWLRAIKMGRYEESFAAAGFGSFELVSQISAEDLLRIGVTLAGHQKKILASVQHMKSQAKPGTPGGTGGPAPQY
# [7] = target: T4, Ephrin type-B receptor 4 (Homo sapiens); details: at 10 µM
# [8] = target: Receptor tyrosine-protein kinase erbB-4 (Homo sapiens) (UniProt Q15303); details: at 1 µM
# Chain of Receptor tyrosine-protein kinase erbB-4 (Homo sapiens) (Q15303 whole entry): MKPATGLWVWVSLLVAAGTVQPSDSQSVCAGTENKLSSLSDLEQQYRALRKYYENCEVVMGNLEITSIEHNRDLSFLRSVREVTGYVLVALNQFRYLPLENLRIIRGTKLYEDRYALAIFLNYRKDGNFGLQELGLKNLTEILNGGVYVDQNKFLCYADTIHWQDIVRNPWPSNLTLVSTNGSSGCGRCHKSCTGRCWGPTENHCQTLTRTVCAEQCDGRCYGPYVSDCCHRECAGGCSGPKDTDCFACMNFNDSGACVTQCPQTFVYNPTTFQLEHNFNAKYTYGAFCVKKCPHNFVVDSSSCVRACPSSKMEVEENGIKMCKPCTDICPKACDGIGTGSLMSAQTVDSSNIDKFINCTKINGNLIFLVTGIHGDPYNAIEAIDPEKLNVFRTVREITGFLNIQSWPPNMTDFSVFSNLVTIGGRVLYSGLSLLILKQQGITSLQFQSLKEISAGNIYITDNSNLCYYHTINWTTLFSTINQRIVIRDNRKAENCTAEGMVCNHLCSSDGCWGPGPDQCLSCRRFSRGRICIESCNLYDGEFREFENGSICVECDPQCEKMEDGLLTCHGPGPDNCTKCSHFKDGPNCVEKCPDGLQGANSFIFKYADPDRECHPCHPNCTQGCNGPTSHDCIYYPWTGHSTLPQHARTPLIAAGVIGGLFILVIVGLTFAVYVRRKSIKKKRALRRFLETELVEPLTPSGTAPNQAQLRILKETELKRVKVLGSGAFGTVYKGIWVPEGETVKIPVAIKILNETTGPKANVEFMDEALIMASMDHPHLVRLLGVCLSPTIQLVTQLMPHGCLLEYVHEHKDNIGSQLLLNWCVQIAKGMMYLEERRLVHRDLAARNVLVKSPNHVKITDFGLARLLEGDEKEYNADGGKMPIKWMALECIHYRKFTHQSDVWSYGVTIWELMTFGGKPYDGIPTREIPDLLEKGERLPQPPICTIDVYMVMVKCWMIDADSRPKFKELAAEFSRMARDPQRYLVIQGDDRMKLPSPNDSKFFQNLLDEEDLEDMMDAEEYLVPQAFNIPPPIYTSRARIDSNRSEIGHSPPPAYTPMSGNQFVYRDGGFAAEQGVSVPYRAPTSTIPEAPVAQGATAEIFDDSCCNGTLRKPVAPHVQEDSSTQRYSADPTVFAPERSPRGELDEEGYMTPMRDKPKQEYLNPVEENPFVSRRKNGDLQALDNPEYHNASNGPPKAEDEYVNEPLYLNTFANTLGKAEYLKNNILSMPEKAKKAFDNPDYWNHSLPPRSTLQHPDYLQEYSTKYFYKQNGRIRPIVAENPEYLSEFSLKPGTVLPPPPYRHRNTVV
# [9] = target: Receptor tyrosine-protein kinase erbB-4 (Homo sapiens) (UniProt Q15303); details: at 10 µM
# [10] = target: Focal adhesion kinase 1 (Homo sapiens) (UniProt Q05397); details: at 1 µM
# Chain of Focal adhesion kinase 1 (Homo sapiens) (Q05397 2-1052 limits assumed): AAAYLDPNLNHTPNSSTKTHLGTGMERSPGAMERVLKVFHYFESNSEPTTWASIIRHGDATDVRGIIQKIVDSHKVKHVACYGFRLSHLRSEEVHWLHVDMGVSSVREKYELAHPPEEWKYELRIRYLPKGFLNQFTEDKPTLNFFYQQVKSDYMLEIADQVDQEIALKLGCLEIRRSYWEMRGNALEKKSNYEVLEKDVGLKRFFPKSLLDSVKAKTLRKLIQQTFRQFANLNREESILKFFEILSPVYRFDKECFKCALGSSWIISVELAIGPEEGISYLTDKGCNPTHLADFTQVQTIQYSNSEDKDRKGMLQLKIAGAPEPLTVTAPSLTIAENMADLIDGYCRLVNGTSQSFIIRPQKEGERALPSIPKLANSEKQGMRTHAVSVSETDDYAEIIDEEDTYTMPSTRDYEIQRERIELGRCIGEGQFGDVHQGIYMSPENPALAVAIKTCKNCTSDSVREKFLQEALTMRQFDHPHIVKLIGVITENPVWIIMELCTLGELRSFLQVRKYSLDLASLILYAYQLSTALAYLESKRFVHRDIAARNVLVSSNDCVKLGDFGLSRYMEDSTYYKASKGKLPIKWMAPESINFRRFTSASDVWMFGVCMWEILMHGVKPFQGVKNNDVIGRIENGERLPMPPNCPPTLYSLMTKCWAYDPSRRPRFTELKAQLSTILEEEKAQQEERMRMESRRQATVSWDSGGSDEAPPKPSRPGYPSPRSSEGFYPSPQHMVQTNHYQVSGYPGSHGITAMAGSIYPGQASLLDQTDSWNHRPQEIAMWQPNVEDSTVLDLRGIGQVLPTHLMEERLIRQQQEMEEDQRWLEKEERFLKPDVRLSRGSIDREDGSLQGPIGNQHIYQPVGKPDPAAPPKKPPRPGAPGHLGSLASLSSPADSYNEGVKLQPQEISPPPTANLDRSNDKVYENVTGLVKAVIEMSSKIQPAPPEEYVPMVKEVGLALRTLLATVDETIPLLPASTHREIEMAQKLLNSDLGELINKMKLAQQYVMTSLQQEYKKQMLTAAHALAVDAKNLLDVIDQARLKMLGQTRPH
structure (smiles),measurement,setting,value
Nc1ccc2ncnc(NCCc3ccc(Oc4ccccc4)cc3)c2c1,residual activity,[1],96%
same,residual activity,[2],111%
same,residual activity,[3],93%
same,residual activity,[4],105% (inactive)
same,residual activity,[5],98%
same,residual activity,[6],96%
same,residual activity,[7],98%
same,residual activity,[8],33%
same,residual activity,[9],2%
same,residual activity,[10],106%
